Reference: PubChem BioAssay (Tox21)
“And” between values parts separate entries of the source, which are not always exact repeats. Equal values may be shown once. Records with an inconclusive call do not appear. The source made the active and inactive calls. The call rests on the fitted dose curve; in most records, active means well fitted activation curve with a large enough effect in the signal ratio in the repeat runs (not every such curve was filed as active); inconclusive means weak or mixed curves; inactive means flat fitted curve, though single readings scatter; the % refers to the signal ratio.

assay: qHTS assay to identify small molecule agonists of the hypoxia (HIF-1) signaling pathway (AID 1224846); details: HRE-bla ME-180 cells, beta-lactamase ratio, 17 h; series mostly up to 76.8 µM; activation: at the top concentration
From the text: U.S. Tox21 Program National Center for Advancing Translational Sciences [NCATS] NIH Chemical Genomics Center [NCGC] U.S. Environmental Protection Agency [EPA] National Institutes of Environmental Health Sciences [NIEHS] National Toxicology Program [NTP] U.S. Food and Drug Administration [FDA] Tox21 Assay Overview: Hypoxia-inducible factor-1 (HIF-1) is the major hypoxia-regulated transcription factor that controls cellular responses to low oxygen concentration. HIF-1 is composed of two subunits: hypoxia responsive HIF-1-alpha and constitutively expressed HIF-1-beta, which is also known as aryl hydrocarbon receptor nuclear translocator. During hypoxic conditions, HIF-1-alpha heterodimerizes with HIF-1-beta and translocates into the nucleus where the HIF-1 complex binds to the hypoxia-response element (HRE) and activates expression of target genes such as VEGF (vascular endothelial growth factor). The HIF-1 pathway is essential to normal growth and development, and is involved in the pathophysiology of cancer, inflammation, and ischemia. Using a beta-lactamase reporter-gene under control of the hypoxia response element, a cell-based assay [CellSensor(TM) HRE-bla ME-180 from Life Technologies, Carlsbad, CA] was used to measure hypoxia-induced signaling. Tox21 10K library compounds were measured for their ability to induce the reporter gene activity.
Tox21 Assay Protocol Summary: HRE-bla ME-180 cells were dispensed at 2,000 cells per well in 6 uL of assay medium containing 0.5% dialyzed FBS into black wall/clear-bottom 1536-well plates using a Multidrop Combi (Thermo Scientific, Waltham, MA) dispenser. After the assay plates were incubated at 37C and 5% CO2 for 5 hrs, 23 nL of compounds dissolved in DMSO, positive controls or DMSO only was transferred to each well of the assay plate using a Pintool station (Kalypsys, San Diego, CA). The assay plates were incubated at 37C and 5% CO2 for 17 hrs. One uL of LiveBLAzerTM B/G FRET substrate (CCF4-AM) (Life Technologies) was added to each well using a Flying Reagent Dispenser (Aurora Discovery, San Diego, CA).
On the % scale 0 is the no-effect control and ±100 the full control effect; potency means the concentration at half of the fitted maximal effect.

SMILES	activation	Potency
Cc1occc(=O)c1OC(=O)C(C)C	-1.12% (inactive)	
C=CS(=O)(=O)O	-2.36% (inactive)	
CC1=C(C=O)C(C)(C)CC=C1	-0.694% (inactive)	
CO[Si](OC)(OC)c1ccccc1	0.0226% (inactive)	
NC(=Nc1ccccc1)Nc1ccccc1		inactive
O=C(O)CP(=O)(O)O	-1.78% [at 35.5 µM] (inactive)	
CCC(C)(C)C(=O)O[C@H]1C[C@@H](C)C=C2C=C[C@H](C)[C@H](CC[C@@H]3C[C@@H](O)CC(=O)O3)[C@H]21	0.425% (inactive)	
O=C1Nc2ccccc2C1(c1ccc(O)cc1)c1ccc(O)cc1	1.89% [at 35.5 µM] (inactive)	
CC(C)CCOC(=O)c1ccc(N(C)C)cc1	-0.122% [at 35.5 µM] (inactive)	
CCc1ccc(C(c2ccc(CC)cc2)C(Cl)Cl)cc1	4.04% (inactive)	
CC(=O)OCCOCCOCCOC(C)=O		inactive
CCC(C)(Oc1ccc(C2(c3ccc(OC(C)(CC)C(=O)O)cc3)CCCCC2)cc1)C(=O)O (stereo not given)	-0.245% [at 35.5 µM] (inactive)	
CC[C@]1(O)C[C@@H]2CN(CCc3c([nH]c4ccccc34)[C@@](C(=O)OC)(c3cc4c(cc3OC)N(C)[C@H]3[C@@](O)(C(=O)OC)[C@H](OC(C)=O)[C@]5(CC)C=CCN6CC[C@]43[C@@H]65)C2)C1		inactive
CC(=O)O[C@]1(C(C)=O)CC[C@H]2[C@@H]3C[C@H](C)C4=CC(=O)CC[C@]4(C)[C@H]3CC[C@@]21C		inactive
CCC(CO)(CO)COCC(CC)(CO)CO	0.102% (inactive)	
Cc1cccc([N+](=O)[O-])c1C(=O)O	-0.79% (inactive)	
CC1COC(=O)O1 (stereo not given)		inactive
OCCN1CCNCC1	-0.0458% (inactive)	
O=C(OCc1ccccc1)c1ccc(O)cc1		inactive
CCCOC(=O)c1cc(O)c(O)c(O)c1		inactive

SMILES	activation	Potency
Cc1cc(C(C)(C)C)c(O)c(C(C)(C)C)c1		inactive
CCCCN(CCO)CCCC	0.0564% (inactive)	
CCOC(=O)C(C)C(C)=O (stereo not given)	-0.25% (inactive)	
CCN(CC)c1ccc2c(C)cc(=O)oc2c1		44 µM (active) and 43.6 µM (active)
O=C(O)CCc1ccccc1	0.656% (inactive)	
CC(C)(C)c1ccccc1	-0.494% (inactive)	
COC(c1ccccc1)(c1ccccc1)[C@H](Oc1nc(C)cc(C)n1)C(=O)O	-1.84% [at 35.5 µM] (inactive)	
O=Cc1ccc(Cl)cc1	0.222% (inactive)	
O=C(O)c1cc(Cl)cc(Cl)c1	0.0184% (inactive)	
CCN(CC)C(=O)Nc1ccc(OCC(O)CNC(C)(C)C)c(C(C)=O)c1 (stereo not given)	-0.177% [at 35.5 µM] (inactive)	
CC(=O)Nc1ccc(C(=O)CCl)cc1	-0.187% (inactive)	
C[N+]1([O-])CCOCC1	-0.121% (inactive)	
CCCC(=O)c1ccccc1	-0.639% (inactive)	
Nc1ccc(O)cc1	-0.92% [at 35.5 µM] (inactive)	
CCCN[C@H]1CCc2nc(N)sc2C1		inactive
Cc1cc(C2(c3cc(C)c(O)cc3C)OS(=O)(=O)c3ccccc32)c(C)cc1O		inactive
CCOc1ccccc1C(N)=O	0.412% (inactive)	
Cc1cccc(O)c1C	0.242% (inactive)	
COc1ccc(COC(C)=O)cc1		inactive
COC(=O)/C=C/c1ccccc1		inactive
